# Measurements from the supplement of paper PMC8728848.
# This excerpt belongs to a sample that is enriched for the strongest signals.
# B1: Epa6 (Candida glabrata), Q6DTM7_CANGB (protein)
# chain: MGSSHHHHHHSSGLVPRGSHMKDDYSSSLSNNNLGWTDPTEFPLGCSPNVTTPKNGLSMELYSYDYLKSGSNPCWDAAYLDPNYPRTGYKSHRLLAKVENVAGNINFYYHAPMGCTSLFDTLPQAYNYRTPLTMTNFTMLLYGYFKPKVTGYHTFTISADDLLFVNFGAGNAFDCCKRESSADDFGNYQAYAVWGSQTAKDDLTVHLDAGLYYPIRIFFNNRDNDGALSLTLKTESDPNPVIDFSDYFYSFDDTKDGCPGLVSYDTS
# What was measured:
# Assay in all cases: glycan array binding signal (z-score within array); higher = stronger binding
# Settings in all cases: glycan notation: IUPAC condensed, linker removed
# [1] = molecular target: Fuc(a1-2)Gal(b1-3)[Fuc(a1-4)]GlcNAc(b1-2)Man(a1-3)[Fuc(a1-2)Gal(b1-3)[Fuc(a1-4)]GlcNAc(b1-2)Man(a1-3)]Man(b1-4)GlcNAc(b1-4)GlcNAc
# Method in brief: (§1)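 Glycan array data came from 3228 arrays in the Consortium for Functional Glycomics database, and only arrays with an available protein sequence were kept. Glycan names were put into IUPAC-condensed notation, and columns mapping to the same glycan were averaged. The binding signal is a within-array Z-score, averaged across arrays of one protein sequence run at different concentrations or buffers and across linkers. A negative Z-score can be read as non-binding.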
# Fuc(a1-2)Gal(b1-4)Glc = molecular target: Fuc(a1-2)Gal(b1-4)Glc
# Method in brief: as §1
# [2] = molecular target: Fuc(a1-2)Gal(b1-4)GlcNAc(b1-2)[Fuc(a1-2)Gal(b1-4)GlcNAc(b1-4)]Man(a1-3)[Fuc(a1-2)Gal(b1-4)GlcNAc(b1-2)Man(a1-6)]Man(b1-4)GlcNAc(b1-4)GlcNAc
# Method in brief: as §1
# [3] = molecular target: Fuc(a1-2)Gal(b1-4)GlcNAc(b1-6)GalNAc
# Method in brief: as §1
# [4] = molecular target: Fuc(a1-2)Gal(b1-4)[Fuc(a1-3)]GlcNAc(b1-2)Man(a1-3)[Fuc(a1-2)Gal(b1-4)[Fuc(a1-3)]GlcNAc(b1-2)Man(a1-6)]Man(b1-4)GlcNAc(b1-4)[Fuc(a1-6)]GlcNAc
# Method in brief: as §1
# [5] = molecular target: Fuc(a1-2)[Gal(a1-3)]Gal(b1-3)GlcNAc(b1-2)Man(a1-3)[Fuc(a1-2)[Gal(a1-3)]Gal(b1-3)GlcNAc(b1-2)Man(a1-6)]Man(b1-4)GlcNAc(b1-4)GlcNAc
# Method in brief: as §1
# [6] = molecular target: Fuc(a1-2)[Gal(a1-3)]Gal(b1-4)GlcNAc(b1-2)Man
# Method in brief: as §1
# Fuc(a1-3)GlcNAc = molecular target: Fuc(a1-3)GlcNAc
# Method in brief: as §1
# [7] = molecular target: Fuc(a1-3)[Gal3S(b1-4)]GlcNAc6S
# Method in brief: as §1
# Fuc(b1-3)GlcNAc = molecular target: Fuc(b1-3)GlcNAc
# Method in brief: as §1
# [8] = molecular target: Gal(a1-3)Gal(b1-4)GlcNAc(b1-2)Man(a1-3)[Gal(a1-3)Gal(b1-4)GlcNAc(b1-2)Man(a1-6)]Man(b1-4)GlcNAc(b1-4)GlcNAc
# Method in brief: as §1
# Gal(a1-3)GalNAc = molecular target: Gal(a1-3)GalNAc
# Method in brief: as §1
# [9] = molecular target: Gal(a1-4)Gal(b1-3)GlcNAc(b1-2)Man(a1-3)[Gal(a1-4)Gal(b1-3)GlcNAc(b1-2)Man(a1-6)]Man(b1-4)GlcNAc(b1-4)GlcNAc
# Method in brief: as §1
# Gal(a1-4)Gal(b1-4)GlcNAc = molecular target: Gal(a1-4)Gal(b1-4)GlcNAc
# Method in brief: as §1
# [10] = molecular target: Gal(a1-4)Gal(b1-4)GlcNAc(b1-2)Man(a1-3)[Gal(a1-4)Gal(b1-4)GlcNAc(b1-2)Man(a1-6)]Man(b1-4)GlcNAc(b1-4)GlcNAc
# Method in brief: as §1
# [11] = molecular target: Gal(a1-4)Gal(b1-4)GlcNAc(b1-3)Gal(b1-4)Glc
# Method in brief: as §1
# Gal(a1-6)Glc = molecular target: Gal(a1-6)Glc
# Method in brief: as §1
# Gal(b1-2)Gal = molecular target: Gal(b1-2)Gal
# Method in brief: as §1
# Gal(b1-3)Gal(b1-4)GlcNAc = molecular target: Gal(b1-3)Gal(b1-4)GlcNAc
# Method in brief: as §1
# [12] = molecular target: Gal(b1-3)GalNAc(a1-3)[Fuc(a1-2)]Gal(b1-4)Glc
# Method in brief: as §1
# [13] = molecular target: Gal(b1-3)GalNAc(a1-3)[Fuc(a1-2)]Gal(b1-4)GlcNAc
# Method in brief: as §1
# [14] = molecular target: Gal(b1-3)GalNAc(b1-4)Gal(b1-4)Glc
# Method in brief: as §1
# [15] = molecular target: Gal(b1-3)GlcNAc(b1-3)Gal(b1-4)GlcNAc(b1-6)[Gal(b1-3)GlcNAc(b1-3)]Gal(b1-4)Glc
# Method in brief: as §1
# [16] = molecular target: Gal(b1-3)[Fuc(a1-4)]GlcNAc(b1-2)Man
# Method in brief: as §1
# Gal(b1-4)GlcNAc(b1-2)Man = molecular target: Gal(b1-4)GlcNAc(b1-2)Man
# Method in brief: as §1
# [17] = molecular target: Gal(b1-4)GlcNAc(b1-2)[Gal(b1-4)GlcNAc(b1-6)]Man(a1-6)[Gal(b1-4)GlcNAc(b1-2)Man(a1-3)]Man(b1-4)GlcNAc(b1-4)GlcNAc
# Method in brief: as §1
# [18] = molecular target: Gal(b1-4)GlcNAc(b1-3)Gal(b1-3)GlcNAc
# Method in brief: as §1
# [19] = molecular target: Gal(b1-4)GlcNAc(b1-3)Gal(b1-4)GlcNAc(b1-3)Gal(b1-4)GlcNAc(b1-3)Gal(b1-4)GlcNAc(b1-2)Man(a1-3)[Gal(b1-4)GlcNAc(b1-3)Gal(b1-4)GlcNAc(b1-3)Gal(b1-4)GlcNAc(b1-3)Gal(b1-4)GlcNAc(b1-2)Man(a1-6)]Man(b1-4)GlcNAc(b1-4)GlcNAc
# Method in brief: as §1
# Gal3S6S(b1-4)GlcNAc = molecular target: Gal3S6S(b1-4)GlcNAc
# Method in brief: as §1
# [20] = molecular target: GalNAc(b1-3)Gal(a1-4)Gal(b1-4)GlcNAc
# Method in brief: as §1
binder,measurement,setting,value
B1,glycan array binding signal (z-score),[1],-0.229
same,glycan array binding signal (z-score),Fuc(a1-2)Gal(b1-4)Glc,-0.123
same,glycan array binding signal (z-score),[2],-0.318
same,glycan array binding signal (z-score),[3],-0.062
same,glycan array binding signal (z-score),[4],-0.257
same,glycan array binding signal (z-score),[5],0.454
same,glycan array binding signal (z-score),[6],0.197
same,glycan array binding signal (z-score),Fuc(a1-3)GlcNAc,-0.304
same,glycan array binding signal (z-score),[7],-0.263
same,glycan array binding signal (z-score),Fuc(b1-3)GlcNAc,-0.331
same,glycan array binding signal (z-score),[8],3.7
same,glycan array binding signal (z-score),Gal(a1-3)GalNAc,4.17
same,glycan array binding signal (z-score),[9],6.23
same,glycan array binding signal (z-score),Gal(a1-4)Gal(b1-4)GlcNAc,4.65
same,glycan array binding signal (z-score),[10],4.02
same,glycan array binding signal (z-score),[11],4.42
same,glycan array binding signal (z-score),Gal(a1-6)Glc,8.63
same,glycan array binding signal (z-score),Gal(b1-2)Gal,6.14
same,glycan array binding signal (z-score),Gal(b1-3)Gal(b1-4)GlcNAc,10
same,glycan array binding signal (z-score),[12],4.95
same,glycan array binding signal (z-score),[13],5.98
same,glycan array binding signal (z-score),[14],3.9
same,glycan array binding signal (z-score),[15],0.257
same,glycan array binding signal (z-score),[16],-0.112
same,glycan array binding signal (z-score),Gal(b1-4)GlcNAc(b1-2)Man,-0.283
same,glycan array binding signal (z-score),[17],-0.198
same,glycan array binding signal (z-score),[18],-0.26
same,glycan array binding signal (z-score),[19],0.07
same,glycan array binding signal (z-score),Gal3S6S(b1-4)GlcNAc,-0.306
same,glycan array binding signal (z-score),[20],-0.126
